Assay results as given in PubChem BioAssay AID463190 (Sanford-Burnham Center for Chemical Genomics, 2010).
Hit rate of the full screen: of about 330,000 compounds, about 7,300 (2.2%) were called active.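 How the source made its calls: active means inhibition of at least 40%; inactive means the rest.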 The entries come from a sample that favours actives as a whole.

Assay: growth inhibition of tim10-1 ts yeast – luminescence, uHTS, primary screen (AID 463190);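 further: mutant grown at 25 °C; 0% = DMSO wells with yeast and 100% = wells holding no yeast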
Conditions: S. cerevisiae tim10-1 ts strain growth, BacTiter-Glo, 24 h; at 20 µM; stronger effect = higher value

inhibition, inactive:
Cc1cccc(NC(=O)c2sc3nc(N4CCOCC4)c4c(c3c2N)CCCC4)c1 32%
O=C(NC1CCCC1)C(=O)c1c[nH]c2ccccc12 -16.2%
CCOc1ccc(OCc2cccc(C(=O)N(CC)CC)c2)cc1 21.6%
CCOc1cc2[nH]c(=S)n(Cc3ccc(C(=O)N4CCN(C)CC4)cc3)c(=O)c2cc1OCC 4.68%
Cc1ccc(NC(=O)COC(=O)CCc2nc3ccccc3n2-c2ccccc2)c(C)c1 10.3%
CC1OC2C(OC1C)N(S(C)(=O)=O)CCN2S(C)(=O)=O (stereo not drawn) 1.46%
Cc1ccc(S(=O)(=O)/N=C(/Nc2ccccn2)c2ccc(Cl)cc2)cc1 19.5%
Cc1ccc(C2=NN(C(=O)COc3ncnc4ccccc34)C(c3ccco3)C2)cc1 (stereo not drawn) -2.47%
O=C(Cc1ccc2c(c1)CCCC2)Nc1ccccc1Cl 10.5%
O=c1nc(N/N=C/c2ccco2)cn[nH]1 17.8%
C=CCn1c(SCc2c(C(=O)OC)sc(N)c2C(=O)OC)nnc1-c1ccc(Cl)cc1 15.3%
CN(C)c1ccc(/C=C/C(=O)c2ccc(C(C)(C)C)cc2)cc1[N+](=O)[O-] 27.1%
CC1CN(C(=O)c2ccc([N+](=O)[O-])s2)CC(C)O1 (stereo not drawn) 17.2%
O=C(Cc1ccccn1)c1ccc(O)cc1O 4.18%
Cc1cccc(OC(C)C(=O)N2CCc3ccccc3C2)c1 (stereo not drawn) -6.4%
CCc1nc(C)cn1S(=O)(=O)c1cc(OC)c(C)cc1C 14.4%
CCOC(=O)c1sc(=NC(=O)/C=C/c2cccs2)n(C)c1C 9.93%
COc1ccc2nc(C)cc(Nc3cccc(C(=O)O)c3)c2c1 -1.42%
CN(C)Cc1c(O)ccc2c(=O)c(-c3ccccc3Cl)coc12 1.49%
COc1ccc(-c2ccc3nnc(SCC(=O)Nc4ccc(NC(C)=O)cc4)n3n2)cc1 -13%
CCc1nc2sc(C(=O)O)c(N)c2c2c1CCCC2 -71.8%
CN(CC(=O)NCCc1ccc(S(N)(=O)=O)cc1)CC(=O)Nc1ccc(F)c(F)c1F 0.849%
Cc1cnc(CN(C)C(=O)CC2C(=O)NCCN2Cc2cccc(F)c2F)[nH]1 (stereo not drawn) 0.623%
O=C(N/N=C/c1cccc(Br)c1)c1ccc(N2CCCC2=O)cc1 -37.8%
COc1cccc(C(=O)NNC(=O)c2cccc(F)c2)c1 -28.3%
COc1ccc(C2CC(c3ccc(C)cc3)Nc3ncnn32)cc1 (stereo not drawn) 31.2%
O=C1CCc2cc(S(=O)(=O)Nc3ccc(C(F)(F)F)cc3)cc3c2N1CC3 4.21%
O=C(N/N=C/c1cccnc1)c1ccc(NC(=O)c2ccc(F)cc2)cc1 -1.83%
CC(CCN1CCN=C1N(C)C)c1ccccc1 (stereo not drawn) -14.7%
CCOC(=O)Cn1c(O)c(N=NC(=O)CNC(=O)Cc2ccccc2)c2ccccc21 -11.5%
CCC(C)c1ccccc1NC(=O)CN(C)CC(=O)Nc1ccccc1SC (stereo not drawn) 11.9%
CCn1cc(CNC(=O)c2cc([N+](=O)[O-])c(C)c([N+](=O)[O-])c2)cn1 14.3%
O=c1[nH]n(-c2ccc([N+](=O)[O-])cc2)c(=O)c2ccccc12 -4.91%
CCOC12CC(C)(C)CC(C)(CC3=C1C(=O)CC(C)(C)C3)C2 (stereo not drawn) 17.6%
Cc1cc2c(=O)n(C)c(SCC(=O)c3cc4ccccc4o3)nc2s1 29.9%
COc1ccc(-n2c(SCC(=O)NCc3ccco3)nnc2-c2c[nH]c3ccccc23)cc1 7.58%
Cc1cccc(C)c1NC(=O)CSc1nnc(-c2ccccc2)n1Cc1ccc2c(c1)OCO2 21.2%
O=C1COc2ccc(NC(=O)N3CCN(c4ccc(F)cc4)CC3)cc2N1 -1.3%
CCCCNC(=O)C(C)N(CCN(C)C)C(=O)CCCN1C(=O)NC(c2ccc(Cl)cc2)C(C(=O)OCc2ccccc2)=C1C (stereo not drawn) 6.33%
COC(=O)C(NS(=O)(=O)c1ccc(F)cc1)c1ccccc1 (stereo not drawn) 13.7%
N#C/C(=C\c1ccc(N2CCOCC2)o1)C(=O)N1CCOCC1 9.56%
COC(=O)c1ccc(CNC(=O)C2CCC(=O)N(Cc3cccc(F)c3)C2)cc1 (stereo not drawn) -22.8%
Cc1cn(COC/C=C/c2ccccc2)c(=O)[nH]c1=O 7.72%
COc1cc(SC)ccc1C(=O)NCCOc1ccccc1Cl 20%
CCC1(CC)NC(=O)N(Cc2nc3ccccc3s2)C1=O 9.64%
COc1cc(C(=O)N(C)Cc2cccc(OC)c2OC)ccc1OCC(=O)Nc1cccc(C(F)(F)F)c1 20.8%
CC(=O)Nc1ccc(C(=O)/C=C/c2ccc[nH]2)cc1 -13.3%
CCc1ccc(S(=O)(=O)N/N=C\c2ccc([N+](=O)[O-])o2)cc1 30.4%
Nc1cccc(-c2cc(-c3ccccc3)nc(-c3cccc(N)c3)n2)c1 26.4%
CC(C(=O)O)n1cnc2sc3c(c2c1=O)CCCC3 (stereo not drawn) 2.4%
CCN(c1ccccc1)S(=O)(=O)c1ccc2[nH]c(=O)[nH]c2c1 11.5%
CC(OC(=O)c1ccccc1OCc1ccc(Cl)cc1)C(N)=O (stereo not drawn) -12.2%
Cc1ccc(N2C(=O)CC(Sc3ncn[nH]3)C2=O)cc1 (stereo not drawn) 30.2%
CCC1(CC)Cc2ccccc2-c2nc(CCl)[nH]c(=O)c21 27.6%
O=C(COC(=O)CCCSc1nc2ccccc2[nH]1)Nc1ccc(Oc2ccccc2)cc1 14.2%
C=CCNC(=O)c1ccccc1SCc1c(C)noc1C 18%
O=[N+]([O-])/C=C/c1ccc2c(ccn2Cc2ccccc2)c1 -97.4%
Cn1c2ccccc2c(=O)c2c(O)cccc21 6.4%
CN(CCC1CCOCC1)Cc1cn[nH]c1-c1ccc(-c2ccccc2)cc1 18%
Cc1cccc(/C=N/NC(=O)CNc2cccc3ccccc23)n1 23.6%
CCCc1nnc(NC(=O)CCC(=O)NC2CC2)s1 10.7%
Cn1c(SCC(=O)Nc2cccc(NC(=O)c3cccs3)c2)nnc1-c1ccncc1 -9.32%
O=C(CNC(=O)c1ccccc1)Oc1ccc([N+](=O)[O-])cc1 3.17%
O=C(CCCN1C(=O)CCC1=O)Nc1ccc(Cl)c(C(F)(F)F)c1 -0.021%
CCN=C1S/C(=C\c2cc(Br)ccc2OCC(=O)OCC)C(=O)N1CC 25.5%
CCOC(=O)C1=C(C)NC(=O)N(C(C)=O)C1c1ccc(Cl)cc1 (stereo not drawn) 26.5%
COc1cc(/C=N/NC(=O)Cc2ccccc2)cc(OC)c1OC 2.14%
C/C(=N\N1CCN(Cc2ccc(C)cc2)CC1)c1ccco1 -7.59%
O=C(c1cc(COc2cccc(C(F)(F)F)c2)on1)N1CCSCC1 26.2%
N#Cc1cccc(NC(=O)C2CCCN(C(=O)c3ccc(Cl)cc3)C2)c1 (stereo not drawn) 7.79%
CCO[C@H]1OC(C(=O)O)=C[C@@H](C2CCCCC2)[C@@H]1CCCO -21.3%
CC(C)CC(=O)NC(=S)Nc1cc(C(=O)O)ccc1Cl -9%
CCc1[nH]nc(C(=O)N2CCCC(CO)(Cc3ccc(F)cc3F)C2)c1C (stereo not drawn) 24.1%
COc1ccc(S(=O)(=O)N2CCCCC2)cc1NC(=O)COc1ccccc1 7.99%

inhibition, active:
CCOC(=O)/C=C/c1ccc(C(F)(F)F)cc1S(=O)(=O)NC(C)(C)C 44.1%
Cc1ccc(SC(CC(=O)c2ccc(C(C)(C)C)cc2)C(=O)O)cc1 (stereo not drawn) 40.7%
COc1ccccc1C(=O)NC(=S)Nc1ccccc1N1CCCCC1 41.9%
CCOC(=O)N1CCC(N2Cc3cccc(C(=O)Nc4c(C)cccc4CC)c3C2=O)CC1 51%
O=[N+]([O-])c1ccc2oc(-c3cccc(O)c3)nc2c1 45.7%
CC1=C/C(=N\OS(=O)(=O)c2ccccc2)C=CC1=O 76.6%
COc1ccc(C(=O)OCC(=O)c2cc(C)n(CC3CCCO3)c2C)cc1[N+](=O)[O-] (stereo not drawn) 44.5%
N/C(=N\OC(=O)c1cc(-c2ccccc2)nc2ccccc12)c1ccncc1 57.4%
CCC(=O)Nc1nc2ccccc2n1Cc1ccccc1C 40.8%
COc1ccc(C(=O)COC(=O)c2ccc([N+](=O)[O-])s2)cc1OC 57.9%
COc1cccc(C(=O)Nc2cc3c(cc2Br)OCCCO3)c1 40.7%
O=C(CCCN1C(=O)/C(=C/c2ccccc2)SC1=S)Nc1ccc(O)cc1 40.5%
Cc1ccc(C(=O)COc2cccc(NC(=O)c3ccco3)c2)cc1 40.3%
FC(F)(F)Oc1ccc(NC(=S)NCc2ccccc2)cc1 41.8%
CCOC(=O)Cc1csc(NC(=O)CSc2ccc(Br)cc2)n1 46.9%
CNC(=O)/C(C#N)=C/c1c(F)cccc1Cl 55.4%
O=c1c(-c2ccc3c(c2)OCCO3)c(C(F)(F)F)oc2cc(O)cc(O)c12 44%
O=C(C(=O)N1CCc2ccccc2C1)c1c[nH]c2ccccc12 40.7%
S=c1[nH]c2ccccc2c2ccccc12 40.1%
